Screening data from PubChem.
This is a sample that favours compounds with a hit; in the whole collection about 8% have one here.
KB-3-1 tox – qHTS assay for MDR1-selective chemotherapeutics: Primary screen using the parental adenocarcinoma cell KB-3-1. KB-3-1 viability, CellTiter-Glo ATP luminescence, 72 h. Potency, µM (highest dose often 46.1 µM), most hits filed as cytotoxic. actives 1.4% (n = 400,000). AID 1347075, 2019; also: % is scaled to controls: 0 for no effect and ±100 for the full control effect; nearly all actives have a fitted effect of over 60% in size
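KB-3-1 cells, DMEM (no phenol red) + 10% FBS; compound by pin transfer, 72 h, 37 °C. Readout: CellTiter-Glo luminescence after 10 min. Data normalized, curve-fitted.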
HT1080 IDH1KD tx – qHTS for induction of synthetic lethality in tumor cells producing 2HG: qHTS for the HT-1080-IDH1KD cell line; AID 686971, 2013; HT-1080 IDH1 knockdown viability, ATP luminescence, 48 h; actives 2% (n = 360,000); Potency, µM (titrated, usually from 46.1 µM), for the others: top-dose activity, negative = toxicity, actives largely listed as cytotoxic;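 also: 0% = DMSO wells and -100% = cell-free medium wells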
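Viability of IDH1-knockdown HT-1080 fibrosarcoma cells was assessed by CellTiter-Glo after 48 h at 37 °C with titrated compound; concentration-effect curves were classified by fit quality and response size.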
SW480 rerep – A quantitative high throughput screen for small molecules that induce DNA re-replication in SW480 colon adenocarcinoma cells; SW480 DNA re-replication, Hoechst DNA content imaging, 48 h; Potency, µM (series often up to 46.1 µM), for inactives: top-dose re-replication activation, actives largely listed as activators; AID 624297, 2012; actives 1.8% (n = 340,000); also: % of control where 0% means no effect; nearly all actives have a fitted effect of over 55% in size
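Readout is total intensity of Hoechst-stained nuclei, excited at 405 nm and collected at 500-530 nm. Compound treatment lasted 48 hr at 37 C in 5% CO2 before staining.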
KB-V1 MDR tox – qHTS assay for MDR1-selective chemotherapeutics: Primary screen using the drug-selected MDR subline cells KB-V1. KB-V1 MDR cells viability, CellTiter-Glo, 72 h. Potency, µM (highest dose often 46.1 µM), usual class: cytotoxic. actives 3.4% (n = 400,000). AID 1347076, 2019; also: % is scaled to controls: 0 for no effect and ±100 for the full control effect; nearly all actives have a fitted effect of over 60% in size
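Following 72 h at 37 degrees C with compound, KB-V1 cell viability was read by CellTiter-Glo luminescence, medium being phenol-red-free DMEM plus 10% FBS; concentration-response parameters came from normalized, curve-fitted qHTS data.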
HT1080-NT tox – qHTS for induction of synthetic lethality in tumor cells producing 2HG: qHTS for the HT-1080-NT fibrosarcoma cell line | HT-1080-NT fibrosarcoma viability, CellTiter-Glo ATP luminescence, 48 h | Potency, µM (series often up to 46.1 µM), for inactives: top-dose activity, negative = less viability, hits mostly cytotoxic | actives 1.6% (n = 360,000) | AID 686970, 2013;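 also: NT is the 2HG producing partner of a matched IDH1 knockdown line; 0% = DMSO-treated cells and -100% = media-only wells without cells; nearly all actives have a fitted effect of over 55% in size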
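750 cells/well, RPMI + 5% FBS; 2 h settle, compound pin-transfer, 48 h at 37 degrees C. CellTiter-Glo 10 min RT, luminescence. Normalized to DMSO and media-only wells.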
MCF10A rerep – A quantitative high throughput screen for small molecules that induce DNA re-replication in MCF 10a normal breast cells; actives 2.9% (n = 350,000); MCF 10A DNA re-replication, Hoechst nuclear intensity, 48 h; Potency, µM (highest dose often 46.1 µM), for the others: top-dose activity, positive = re-replication, most hits filed as activators; also: % of control where 0% means no effect; nearly all actives have a fitted effect of over 50% in size
* marks the source's active call; other numbers are inactive results; [ ] = remark or other dose. Calls follow the shape of the dose curve; as a rule, active = well fitted curve in the direction sought with a large enough effect; inconclusive = small, poorly fitted or top-dose-only effect, or another doubt; inactive = no such curve, though single readings can be large; an effect the other way counts as inactive or inconclusive. Potency is read from the fitted curve at half-maximal effect.

Results for O=C(NCc1ccccc1)C(=O)Nc1nc(C23CC4CC(CC(C4)C2)C3)cs1 ?
KB-3-1 tox: inconclusive; HT1080 IDH1KD tx: -2%; SW480 rerep: inconclusive; KB-V1 MDR tox: 7.3µM*; HT1080-NT tox: -5%; MCF10A rerep: inconclusive

Results for O=C(Nc1ccc(Nc2ccccc2)cc1)c1ccccc1F ?
KB-3-1 tox: inactive; HT1080 IDH1KD tx: -19%; SW480 rerep: 4.6µM*; KB-V1 MDR tox: inactive; HT1080-NT tox: -15%; MCF10A rerep: inconclusive

What do the screens show for `Nc1ccc(C(=O)Nc2cccc3ncccc23)cc1`?
KB-3-1 tox: inactive; HT1080 IDH1KD tx: 2%; SW480 rerep: 2%; KB-V1 MDR tox: inactive; HT1080-NT tox: -7%; MCF10A rerep: 15%

Results for CCC[N+]1(CC#CCC(c2ccccc2)c2ccccc2)CCCCC1 ?
KB-3-1 tox: 2.6µM*; HT1080 IDH1KD tx: inconclusive; SW480 rerep: 23%; KB-V1 MDR tox: inactive; HT1080-NT tox: -27%; MCF10A rerep: 29%

How did COc1ccc(NS(=O)(=O)c2cc(NC(=O)c3ccc(Cl)cc3)ccc2N2CCOCC2)cc1 do in these assays?
KB-3-1 tox: inconclusive; HT1080 IDH1KD tx: 2.6µM*; SW480 rerep: 1.5µM*; KB-V1 MDR tox: 5.8µM*; HT1080-NT tox: 2.3µM*; MCF10A rerep: 2.3µM*

What do the screens show for `CC(=O)c1ccc([N+](C)(C)C)cc1`?
KB-3-1 tox: inactive; KB-V1 MDR tox: inactive

What do the screens show for `COCCCNC(=O)CCCCn1c(=O)c2ccccc2n(CC(=O)Nc2ccc(C)cc2C)c1=O`?
KB-3-1 tox: inactive; KB-V1 MDR tox: inactive

What do the screens show for `Cc1ccc(NC(=O)CNc2cccc(S(=O)(=O)N3CCOCC3)c2)cc1F`?
KB-3-1 tox: inactive; HT1080 IDH1KD tx: -16%; SW480 rerep: -1%; KB-V1 MDR tox: inactive; HT1080-NT tox: -2%; MCF10A rerep: 24%

Results for CCOC(=O)c1ccc(Oc2cc(C)nc(SC)n2)cc1 ?
KB-3-1 tox: 9.2µM*; HT1080 IDH1KD tx: 15µM*; SW480 rerep: 6.5µM*; KB-V1 MDR tox: 9.2µM*; HT1080-NT tox: 16µM*; MCF10A rerep: 1.8µM*

What do the screens show for `CCOC(=O)c1c(NC(=O)C2COc3ccccc3O2)sc(C(C)=O)c1C` (stereo not drawn)?
KB-3-1 tox: inactive; HT1080 IDH1KD tx: 1%[9.24 µM]; SW480 rerep: -15%; KB-V1 MDR tox: inactive; HT1080-NT tox: -18%; MCF10A rerep: 1%

What do the screens show for `Cc1ccc(Cl)cc1N1CCN(S(=O)(=O)c2ccc3c(c2)C(C(C)C)C(=O)N3)CC1` (stereo not drawn)?
KB-3-1 tox: inactive; KB-V1 MDR tox: inconclusive

How did Cc1ccccc1OCC(=O)Nc1ccc(N2CCN(C)CC2)c(Cl)c1 do in these assays?
KB-3-1 tox: inactive; HT1080 IDH1KD tx: inconclusive; SW480 rerep: inconclusive; KB-V1 MDR tox: inactive; HT1080-NT tox: inconclusive; MCF10A rerep: 15µM*

Results for Cc1cccc2c1NC(=O)/C2=C\C(=O)c1cccs1 ?
KB-3-1 tox: inactive; HT1080 IDH1KD tx: 16µM*; SW480 rerep: inconclusive; KB-V1 MDR tox: inconclusive; HT1080-NT tox: 18µM*; MCF10A rerep: inconclusive

How did COc1ccc(-c2ccc3c(c2)S(=O)(=O)c2cccc(C(=O)N4CCN(c5ccccn5)CC4)c2C3=O)cc1OC do in these assays?
KB-3-1 tox: inactive; HT1080 IDH1KD tx: 2%; KB-V1 MDR tox: inconclusive; HT1080-NT tox: 0%

Results for COC(=O)c1c(NC(=O)CSc2nnnn2-c2ccccc2)sc2c1CCC(C(C)(C)C)C2 (stereo not drawn) ?
KB-3-1 tox: inactive; HT1080 IDH1KD tx: 2%; SW480 rerep: -9%; KB-V1 MDR tox: 15µM*; HT1080-NT tox: 14%; MCF10A rerep: inconclusive

How did COc1ccc(C(=O)Nc2nc3cc4c(cc3s2)OCCO4)c(OC)c1 do in these assays?
KB-3-1 tox: inactive; HT1080 IDH1KD tx: 1%; SW480 rerep: 16%; KB-V1 MDR tox: inactive; HT1080-NT tox: -4%; MCF10A rerep: 4.1µM*

What do the screens show for `C=CCn1c(C)cc(C(=O)CN2NS(=O)(=O)c3ccccc3C2=O)c1C`?
KB-3-1 tox: inconclusive; HT1080 IDH1KD tx: 18µM*; SW480 rerep: inconclusive; KB-V1 MDR tox: inconclusive; HT1080-NT tox: 16µM*; MCF10A rerep: inconclusive

What do the screens show for `Cc1cccc(-n2nnc3c(=O)n(CC(=O)Nc4cc(C)on4)cnc32)c1`?
KB-3-1 tox: inactive; HT1080 IDH1KD tx: 0%; SW480 rerep: -7%; KB-V1 MDR tox: inactive; HT1080-NT tox: 0%; MCF10A rerep: -2%

How did COc1ccccc1-c1ncn(Cc2cccc(-c3ccccc3)c2)c1-c1ccco1 do in these assays?
KB-3-1 tox: inconclusive; HT1080 IDH1KD tx: inconclusive; KB-V1 MDR tox: 15µM*; HT1080-NT tox: inconclusive

What do the screens show for `COc1ccc(/C=N\NC(=O)c2ccccc2OC)cc1COc1ccccc1C`?
KB-3-1 tox: inactive; HT1080 IDH1KD tx: -1%; SW480 rerep: 2%; KB-V1 MDR tox: inactive; HT1080-NT tox: -8%; MCF10A rerep: 12%

What do the screens show for `CC1CCCCN1CCCNC(=O)c1[nH]c2ccccc2c1Sc1ccc(Cl)cc1` (stereo not drawn)?
KB-3-1 tox: inactive; KB-V1 MDR tox: inactive

What do the screens show for `CC(=O)c1c(C)[nH]c(C(=O)OCC(=O)Nc2ccc3c(c2)OCCO3)c1C`?
KB-3-1 tox: inconclusive; HT1080 IDH1KD tx: 5%; SW480 rerep: -7%; KB-V1 MDR tox: 21µM*; HT1080-NT tox: 3%; MCF10A rerep: 2%

How did N#Cc1ccc(/C=C2/C=Cc3ccccc32)cc1 do in these assays?
KB-3-1 tox: inactive; KB-V1 MDR tox: inactive

What do the screens show for `COc1ccc(-n2nnnc2SCC(=O)c2cccc(OC)c2)cc1`?
KB-3-1 tox: inactive; HT1080 IDH1KD tx: -3%[9.24 µM]; SW480 rerep: -6%; KB-V1 MDR tox: inactive; HT1080-NT tox: 22µM*; MCF10A rerep: inconclusive
